IL2 activator: activates IL-2 in a cell-based reporter assay | IL-2 activation reporter assay, cell-based qHTS; stimulated with anti-CD3/CD4/CD28 beads; in transgenic mouse T cells | activation, % (series mostly up to about 46 µM) | hit rate 0.065% among 360,000; in the data active means activation above about 50%; inconclusive means mostly about 30% to 49%; further: 0% is about no effect
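Unstimulated transgenic mouse T cells; 60-min compound exposure; bead-based TCR/CD4/CD28 stimulation; 18 h culture, 37 degrees C; dual fluorescence (EGFP, DsRed) plate cytometry.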
USP2a inh: blocks human ubiquitin-specific protease USP2a; USP2 core, Ub-CHOP2 coupled fluorogenic reporter, 485/531; Potency, µM (top dose mostly 38.3 µM), inactives show top-dose activity change, negative = inhibition, hits mostly inhibitors; hit rate 0.01% among 330,000; AID 463254;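 further: potency means the concentration at half of the fitted maximal effect; plate controls were DMSO wells for no effect and full inhibition by NEM control for full effect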
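Cell-free coupled assay: 10nM USP2 core preincubated 30min RT with compound in Tris-HCl pH 8.0/CaCl2/CHAPS buffer, then 25nM Ub-CHOP2 and 25nM reporter substrate; fluorescence (Ex 485/Em 531) read after 60min RT, normalized to NEM inhibition, concentration-response curves fitted.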
Pin1 inhibitor: blocks the human prolyl isomerase Pin1 | Potency, µM (doses to about 115 µM), for the others: at the highest dose activity, negative = inhibition, hits mostly inhibitors | Pin1 FP peptide displacement, HiFluor488, 10 min | Q13526 | hit rate 0.009% among 390,000 | AID 504891; active means well fitted inhibition curve with a large enough effect in the polarisation, with a control signal flat, not every such curve was filed as active; inconclusive means small, poorly fitted or top-dose-only effect, or effect the other way, or a change in a side signal; inactive means no such curve, though single readings can be large or run the other way; the % refers to the polarisation; further: potency means the concentration at half of the fitted maximal effect; on the % scale 0 is the no-effect control and ±100 the full control effect
Target sequence (Q13526 whole entry, looked up): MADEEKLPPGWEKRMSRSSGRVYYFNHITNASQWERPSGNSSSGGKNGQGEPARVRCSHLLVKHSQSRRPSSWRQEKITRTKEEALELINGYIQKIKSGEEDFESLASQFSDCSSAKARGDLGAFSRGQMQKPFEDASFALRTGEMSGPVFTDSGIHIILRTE
a7 integrin act: integrin-mediated muscular dystrophy alleviation activation. Potency, µM (titrated, usually from 38.3 µM), without a hit: at the highest dose activation, actives largely listed as activators. alpha7betagal myoblasts, beta-gal FDG fluorescence, 48 h. hit rate 0.064% among 350,000;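 further: potency means the concentration at half of the fitted maximal effect; 100% = response of the positive control SU9516; nearly all actives have a fitted effect of over 60% in size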
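alpha7betagal+/- myoblasts (passage 13, 250/well) treated 48 h at 37C with compounds at 1:260 dilution of DMSO stock. Lysed, then beta-galactosidase activity read as FDG fluorescence (ex 480/em 540) after 30 min, with pre-read for autofluorescence.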
ClpP mod: qHTS Assay for Activators of ClpP; hit rate 1.9% among 340,000; purified B. subtilis ClpP, FRET peptide cleavage, 20 min; Potency, µM (top dose mostly 57.5 µM), without a hit: at the highest dose activity change, negative = active; active means well fitted falling curve with a large enough effect; inconclusive means small, poorly fitted or top-dose-only effect; inactive means no such curve, though single readings can be large or run the other way; further: potency means the concentration at half of the fitted maximal effect; the source files actives as falling curves though it sought activators and does not explain the sign; nearly all actives have a fitted effect of over 65% in size
Target sequence (P80244 whole entry, looked up): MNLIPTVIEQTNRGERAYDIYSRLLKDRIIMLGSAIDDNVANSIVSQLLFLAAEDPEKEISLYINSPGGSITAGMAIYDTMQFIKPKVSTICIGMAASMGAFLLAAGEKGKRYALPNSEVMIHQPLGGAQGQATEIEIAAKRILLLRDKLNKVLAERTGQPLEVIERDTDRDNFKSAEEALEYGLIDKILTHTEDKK
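Purified B. subtilis ClpP, 10 microg/mL final in Tris/HCl pH8 with KCl, BSA, glycerol and Tween-20, cleaved an Abz/nitrotyrosine-quenched decapeptide. Fluorescence (ex 320, em 430) was read at 0 and 20 min at room temperature. Delta was normalized to 5.8 microM ADEP and DMSO/no-enzyme controls.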
PKM2 act: activators of human pyruvate kinase M2 | P14618 | purified PKM2, Kinase-Glo ATP luminescence, activation; response scale: 0% is enzyme alone, no compound | Potency, µM (titrated, usually from 57.5 µM), without a hit: top-dose activation, hits mostly activators | hit rate 0.34% among 260,000 | AID 1631; further: potency means the concentration at half of the fitted maximal effect; on the % scale 0 is the no-effect control and ±100 the full control effect; nearly all actives have a fitted effect of over 55% in size
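ATP formation by purified human PK-M2, quantified via coupled luciferase luminescence after 1 h at room temperature with 0.1 mM ADP and 0.5 mM PEP final.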
* hit, by the source's call; ? = inconclusive; / = no result shown; [ ] = remark or other dose. In the library only some 1.9% were active in any assay of this set; here they are far more common. Unless noted, the call rests on the fitted dose curve; in most records, active means well fitted curve in the direction sought with a large enough effect; inconclusive means small, poorly fitted or top-dose-only effect, or another doubt; inactive means no such curve, though single readings can be large; an effect the other way counts as inactive or inconclusive.

SMILES | IL2 activator | USP2a inh | Pin1 inhibitor | a7 integrin act | ClpP mod | PKM2 act
Nc1ccc2c(c1)C(=O)N(CCCC(=O)O)C2=O | -1 | 0% | -19% | -12% | 0% | -8%
CCOc1ccc(-n2nc3ccc(NC(=O)c4cccc(F)c4)cc3n2)cc1 | / | / | 2% | / | -2% | /
COc1ccc(-c2noc(-c3ccc(Cl)cc3[N+](=O)[O-])n2)cc1OC | 0 | 0% | 4% | ? | 28µM* | -10%
CCN1CCc2c(C#N)c(N3CCOCC3)nc(NCc3ccccc3)c2C1 | 1 | -1% | -16% | -13% | 2% | 11%
Cc1cc(=O)[nH]c(SCC(=O)N2CCCC2)n1 | 1 | 4% | 1% | 16% | 22µM* | /
CCCCS(=O)(=O)N1CCCC(C(=O)NCCc2ccccc2)C1 (stereo unspecified) | -1 | -2% | 1% | 7.1µM* | -1% | -1%[11.5 µM]
COc1cc(C(=O)N(Cc2cc3cc(C)ccc3[nH]c2=O)CC2CCCO2)cc(OC)c1OC (stereo unspecified) | -1 | 0% | 0% | 7% | -4% | 0%
Cc1ccc(Nc2c(-c3ccco3)nc3ccc(C)cn23)cc1 | / | / | 1% | / | 6.3µM* | /
Cc1cc(C)c2cc(C(O)c3nnnn3Cc3ccccc3)c(=O)[nH]c2c1 (stereo unspecified) | -1 | 0% | 5% | -23% | ? | 13µM*
CC(C(=O)N1CCN(Cc2ccccc2)CC1)n1ncn2cccc2c1=O (stereo unspecified) | -1 | -1% | 0% | 7% | 2% | 0%
CCCNC(=O)c1c(N)n(-c2ccc3c(c2)OCO3)c2nc3ccccc3nc12 | 0 | 0% | 0% | 2% | -12% | -2%
Cc1cccc(NC(=O)CC2SC(=O)N(c3ccccc3)C2=O)c1 (stereo unspecified) | -4 | 1% | -2% | 22% | 35µM* | 3%
CCOC(=O)c1c(C)[nH]c(C)c1C(=O)CSc1nc2ccccc2c(=O)n1-c1ccccc1C | -3 | -9% | 11% | 16% | 28µM* | 8%
O=S(=O)(c1ccc(C(F)(F)F)cc1)N1CCN(c2nc(-c3cccs3)nc3ccccc23)CC1 | / | / | 2% | / | ? | /
COC(=O)c1[nH]c2cc(OC)c(OC)cc2c1/C=N/Nc1ccccc1 | 532* | -2% | -3% | ? | 6% | /
Cc1cc(C)n2nc(C(=O)N3CCCC(N4CCN(c5ccccc5C)CC4)C3)cc2n1 (stereo unspecified) | -3 | 0% | 0% | 8% | 28µM* | 0%
O=C(CSc1nnc(CNC(=O)c2ccc(F)cc2)o1)NCc1ccccc1Cl | 0 | -2% | -10% | -19% | 1% | -1%
COc1ccc(C2Nc3ccccc3C(=O)N2Cc2ccccc2)cc1COc1cccc(C(F)(F)F)c1 (stereo unspecified) | / | / | 1% | / | / | /
CCOC(=O)c1cc2c(ccn2-c2ccc(F)cc2)n1CC(=O)N1CCN(C(=O)c2ccco2)CC1 | 1 | 0% | 19% | -29% | 32µM* | 2%
COc1cccc(/C=N/NC(=O)CSc2nnc(C)n2-c2ccccc2)c1OC | 1 | 1% | 1% | -9% | 28µM* | 2%
CCn1c2c(c(=O)n3ncc(C(=O)Nc4cc(Cl)ccc4C)c13)CN(Cc1ccc(OC)cc1)CC2 | / | / | 1% | / | -9% | /
COC(=O)C1CCCCN1C(=O)c1ccc2oc(Cc3ccccc3)nc2c1 (stereo unspecified) | -3 | 1% | -2% | 3% | 28µM* | /
COc1ccc(-c2cc(C(F)(F)F)nc(SCCC(=O)NCc3ccccc3)n2)cc1 | 0 | 1% | -4% | -25% | 13µM* | 1%
C#Cc1nc(Nc2cccc(Cl)c2)nc(NC2CCCC2)n1 | / | / | 7% | / | / | /
O=C(NCc1ccc2c(c1)OCO2)c1ccc2c(c1)N(Cc1c(F)cccc1Cl)C(=O)CS2 | -1 | 5% | ? | -28% | 14µM* | -12%
Oc1ccc(Cl)cc1C1C=C(c2ccc3c(c2)OCO3)NC(c2ccc(C(F)(F)F)cc2)N1 (stereo unspecified) | / | / | 20% | / | 1% | /
COc1ccc(-c2[nH]c(-c3ccc(F)cc3)nc2SCC(=O)NC2CCCC2)cc1 | 3 | 2% | ? | 20% | 5% | 2%
Cc1ccc2c(C(=O)CNc3nc(C)c(C)s3)c(C)[nH]c2c1 | / | / | / | / | -9% | /
CC1CCCC(NC(=O)c2ccc3c(=O)n(CC4CCCO4)c(=O)[nH]c3c2)C1C (stereo unspecified) | 1 | 3% | -2% | 19% | 25µM* | 0%
